The panel holds about 83,000 compounds, 20% with a hit somewhere; the sample as a whole holds those more often.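 Results are percent growth after 48 hours of single-concentration exposure. 100 means growth as in untreated cells, lower positive values show inhibition; negative values down to -100 show cell death.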 Values without a mark were called inactive. Activity calls are given as the source filed them. How the source made its calls: active means growth percent below 10; inactive means the rest.

Common to all, as to assay: NCI-60 one-dose screen, 48 h (100 = growth as untreated, 0 = no growth, -100 = all killed)
Holding throughout (conditions): 10 µM

For experiment [1], the system named is NCI-H23 lung.
For experiment [2], the system named is NCI-H226 lung.
The subject of experiment [3] is NCI-H322M lung.
Experiment [4] concerns HOP-62 NSCLC.
For experiment [5], the system named is NCI-H460 lung.
Experiment [6] has as its system NCI-H522 lung.
Experiment [7] deals with A549/ATCC NSCLC.
Experiment [8] relates to 786-0 renal.
The subject of experiment [9] is COLO 205 colon.
For experiment [10], the system named is DU-145 prostate.
The subject of experiment [11] is K-562 leukemia.
Experiment [12] deals with MALME-3M melanoma.
The subject of experiment [13] is MDA-MB-231 breast.
Experiment [14] relates to RXF 393 renal.
For experiment [15], the system named is SF-268 CNS.
The subject of experiment [16] is SF-295 CNS.
Experiment [17] has as its system SF-539 CNS.
Experiment [18] relates to UACC-257 melanoma.
Experiment [19] relates to M14 melanoma.
The subject of experiment [20] is HCT-15 colon.

With `COc1ccc(-c2cc(/C=C3\C(=O)Nc4ccc(OC)cc43)[nH]n2)cc1`, the growth in experiment [1] was 67.1%; in experiment [2], 69.8%; in experiment [3], 53.9%; in [4] it was 50.7%; in experiment [5], 16.4%; in [6] it was 11.1%. For the same molecule, the growth in experiment [7] was 40.6%; in experiment [8], 65.3%; in [9], 13%; in experiment [10] it was 40.4%; in experiment [11], 15.6%; in experiment [12], 35.1%. Moreover, the growth in experiment [13] was 59.2%; in experiment [14] it was 48%; in [15], 42%; in experiment [16] it was 1.93% (active); in [17] it was 24.8%; in experiment [18], 68.8%. The growth is 35.7% in [19] and 22.8% in experiment [20].

`O=S(=O)(NCCNc1nccc(-c2c(-c3ccc(F)cc3)nc3sccn23)n1)c1ccc2ccccc2c1`: the growth in experiment [1] is 90.8%; in experiment [2], 92.7%; in [3] it was 73%; in experiment [4] it was 88.5%; in experiment [5] it was 55%; in experiment [6], 75.5%. In addition, the growth in [7] is 43.8%; in experiment [8], 89.4%; in [9], 57.4%; in experiment [10], 78.8%; in [11], 54.6%; in [12], 81.2%. Further, the growth in [13] was 98.3%; in [14], 91.3%; in experiment [15], 68.3%; in [16], 68.2%; in experiment [17], 104%; in experiment [18] it was 71%. Further, the growth is 82.9% in experiment [19] and 76.4% in experiment [20].

With `COc1cc(-c2cc(/C=C3\C(=O)Nc4ccccc43)[nH]n2)cc(OC)c1OC`, the growth in [1] was 56%; in experiment [2], 66.3%; in experiment [3], 68.6%; in experiment [4] it was 65%; in experiment [5], 74.7%; in experiment [6] it was 64.5%. The growth is 54.6% in [7]; 84.2% in [8]; 32.3% in experiment [9]; 82.5% in [10]; 31.7% in experiment [11]; 1.21% (active) in experiment [12]. For the same molecule, the growth in experiment [13] was 49.9%; in experiment [14] it was 79.3%; in [15], 74.8%; in [16], 70.6%; in [17], 67.8%; in [18], 23%. In addition, the growth in [19] was 32.8%; in experiment [20], 36.9%.

Turning to `C#Cc1ccc(-n2c(/C=C/c3ccc(Cl)c(F)c3)nc3ncccc3c2=O)cc1`, the growth in experiment [1] is 18.3%; in experiment [2], -74.5% (active); in experiment [3], -25% (active); in experiment [4], -57.6% (active); in experiment [5] it was -25.8% (active); in [6] it was -66.7% (active). Moreover, the growth was -8.32% (active) in experiment [7]; 7.88% (active) in experiment [8]; -90.2% (active) in experiment [9]; 3.49% (active) in experiment [10]; -8.5% (active) in experiment [11]; -60.4% (active) in [12]. In addition, the growth in [13] was -29.8% (active); in [14] it was -76.2% (active); in experiment [15] it was -61.9% (active); in [16], -60.1% (active); in experiment [17], 1.03% (active); in [18] it was -65.1% (active). In addition, the growth in experiment [19] was -9.7% (active); in experiment [20] it was 2.43% (active).

In the case of `COc1cc(/C=C\c2cc(OC)c(OC)c(OC)c2)cc(NS(=O)(=O)c2ccc(Cl)cc2)c1OC`, the growth in experiment [1] is 41%; in experiment [2], 33.9%; in [3], 48.7%; in experiment [4], 60.2%; in experiment [5], 13.8%; in experiment [6] it was -9.34% (active). In addition, the growth in experiment [7] was 25.3%; in [8], 39.3%; in experiment [9] it was -4.81% (active); in [10], 19.8%; in [11] it was 11.2%; in [12], 71.9%. For the same molecule, the growth is 24% in experiment [13]; -4.53% (active) in [14]; 39.7% in [15]; 10.9% in experiment [16]; -23.9% (active) in experiment [17]; 45.2% in experiment [18]. Further, the figures for the growth in experiment [19] and in experiment [20] were 18.8% and 20%, respectively.

As to `O=C(N/N=C/c1cc2ccccc2c2ccccc12)c1cc(O)c(O)c(O)c1`, the growth in [1] was 70.2%; in experiment [2], 95.6%; in [3], 74.6%; in experiment [4], 54.5%; in experiment [5], 88.1%; in experiment [6], -41.3% (active). Besides, the growth is 94.4% in experiment [7]; 82.6% in experiment [8]; 72.7% in experiment [9]; 75.8% in [10]; 20.2% in [11]; 49% in experiment [12]. Moreover, the growth in [13] is 68.4%; in experiment [14], 75%; in [15] it was 46.7%; in [16], 88.8%; in experiment [17] it was 50%; in [18] it was 75.3%. The values for the growth in experiment [19] and in experiment [20] were 61% and 60%, respectively.

`COc1ccc(-c2cc(-c3cccc(NS(C)(=O)=O)c3)nc(N)c2C#N)cc1`: the growth in experiment [1] is 37.7%; in [2], 62.8%; in experiment [3], 44.4%; in experiment [4], 52.3%; in experiment [5], 4.64% (active); in experiment [6], -4.96% (active). Besides, the growth in [7] was 33.6%; in experiment [8], 42.9%; in experiment [9], -27% (active); in experiment [10] it was 5.82% (active); in experiment [11], 14.3%; in experiment [12], 2.95% (active). For the same molecule, the growth is 30.4% in experiment [13]; 16.3% in experiment [14]; 29.9% in [15]; 0.458% (active) in [16]; 5.27% (active) in experiment [17]; 79.1% in experiment [18]. Moreover, the growth was 6.36% (active) in experiment [19] and 30.5% in experiment [20].

Consider `COc1cc(/C=C/C(=O)c2ccc(Cl)cc2)ccc1OS(=O)(=O)c1ccc(C)cc1`, for which the growth in [1] was 99.3%; in experiment [2] it was 98.5%; in experiment [3], 96.7%; in experiment [4] it was 95.1%; in experiment [5], 103%; in experiment [6], 81.7%. For the same molecule, the growth was 99.9% in [7]; 102% in experiment [8]; 110% in [9]; 105% in [10]; 14.9% in [11]; 101% in [12]. The growth in experiment [13] is 90.9%; in experiment [14], 117%; in experiment [15], 102%; in experiment [16], 94.2%; in experiment [17] it was 111%; in experiment [18], 110%. The growth is 105% in [19] and 66% in experiment [20].

For the origin of these results see PubChem BioAssay (NCI).
